In all, about 310,000 compounds went through this assay and about 2,600 (0.84%) were called active.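 Rule for the calls: active = B-score over 3 SD under the library average, and starting fluorescence ratio not unusually high; inactive = the rest.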 Many of the other results were omitted from the sample, so actives are more common in it than they were.
Biological target: High affinity choline transporter 1 (Homo sapiens) (UniProt Q9GZV3)
Assay: inhibitors of human choline transporter CHT (AID 488975);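 for B-score: choline stimulus applied at its EC90 after an EC20 pre-addition; B-score computed on integrated fluorescence ratio after choline addition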
Conditions: CHT-expressing cells, membrane potential dye, choline response, at 10 µM; hits give low values

Chain of High affinity choline transporter 1 (Homo sapiens) (Q9GZV3 whole entry, looked up): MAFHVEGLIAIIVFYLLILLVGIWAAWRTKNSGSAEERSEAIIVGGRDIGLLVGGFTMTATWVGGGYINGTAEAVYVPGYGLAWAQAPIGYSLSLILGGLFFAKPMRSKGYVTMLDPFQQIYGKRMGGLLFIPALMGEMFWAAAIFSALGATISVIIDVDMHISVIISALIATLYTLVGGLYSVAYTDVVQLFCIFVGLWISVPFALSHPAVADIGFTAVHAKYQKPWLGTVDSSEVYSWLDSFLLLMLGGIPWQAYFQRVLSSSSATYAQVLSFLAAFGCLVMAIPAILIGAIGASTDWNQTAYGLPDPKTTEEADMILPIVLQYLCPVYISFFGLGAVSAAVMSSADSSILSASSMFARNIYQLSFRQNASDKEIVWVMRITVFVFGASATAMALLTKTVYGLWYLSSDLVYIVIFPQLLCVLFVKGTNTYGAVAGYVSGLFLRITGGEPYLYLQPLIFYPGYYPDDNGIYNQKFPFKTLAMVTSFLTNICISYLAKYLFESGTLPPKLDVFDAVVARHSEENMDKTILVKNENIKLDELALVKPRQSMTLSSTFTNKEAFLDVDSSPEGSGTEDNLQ

Compound	B-score
Cc1sc2ncnc(N3CCC(C(=O)Nc4nc5ccc(Cl)cc5s4)CC3)c2c1C	inactive
C/C(=N\Nc1ncc(Cl)cc1Cl)c1cccs1	inactive
COc1ccc(-c2ccc3nnc(SCC(=O)Nc4ccc(NC(C)=O)cc4)n3n2)cc1	inactive
C/C(=N\Nc1nc2ccccc2[nH]1)c1cccs1	-6.15 (active)
C/C(=N\OCC(=O)O)c1ccc(Cl)cc1	inactive
CC(=O)c1ccc(NC(=O)C2CCCN2S(=O)(=O)c2cccs2)cc1 (centres undefined)	inactive
O=C(NC1CCCCC1)c1ccc(-c2ccc(Cl)cc2)o1	inactive
CCOc1ccccc1N1CN(Cc2ccccc2)CNC1=S	inactive
O=C(Oc1ccc(-c2nnco2)cc1)c1ccc(F)c(S(=O)(=O)N2CCOCC2)c1	inactive
CCCn1c(C)cc(/C=C(\C#N)C(=O)OCC(=O)N(C)c2c(N)n(Cc3ccccc3)c(=O)[nH]c2=O)c1C	inactive
Cn1nnc(NC(=O)CSc2ncn[nH]2)n1	inactive
COc1ccc(/C=C2\SC(=S)N(CCCC(=O)NC3CCCC3)C2=O)cc1OC	inactive
CCn1c(SCC(=O)Nc2ccc(OC)c(OC)c2)nnc1-c1c[nH]c2ccccc12	inactive
COc1ccc(C(=O)NC(C)c2nccs2)cc1OC1CCN(C(C)C)CC1 (centres undefined)	-5.22 (active)
O=C(Nc1ccc(F)c(Cl)c1)C1CCN(S(=O)(=O)c2cccnc2)CC1	-5.54 (active)
COc1cc(N)c(Cl)cc1C(=O)OCC(=O)c1ccc2c(c1)NC(=O)CO2	inactive
Cc1noc(C)c1CSCC(=O)Nc1ccc(Br)cc1Cl	inactive
Cc1nn(CC(=O)NCC2CCCO2)c(=O)c2cc3ccccc3n12 (centres undefined)	-5.7 (active)
COc1ccc(S(=O)(=O)N2CCN(C(=O)NC3CCCCC3)CC2)cc1	-6.98 (active)
CN(C(=O)c1cc2c(=O)n3ccccc3nc2s1)C1CCCCC1	inactive
CCCn1c(=S)[nH]c2ccc(C(F)(F)F)cc21	inactive
CCN(CC)CCC(c1cc(OC)c(OC)c(OC)c1)c1c(OC)cc(OC)c2c(-c3ccccc3)cc(=O)oc12 (centres undefined)	inactive
CCc1ccc(OC(C)C(=O)Nc2ccc(S(=O)(=O)Nc3cc(C)on3)cc2)cc1 (centres undefined)	inactive
Cc1cc(OC(C)C(=O)Nc2ccc(S(=O)(=O)Nc3onc(C)c3C)cc2)cc(C)c1Cl (centres undefined)	-4.96 (active)
CC(C)OC(=O)Cn1nc(C(F)(F)F)c2c1CCCC2	inactive
COC(=O)C(C(=O)Nc1cccc(Cl)c1C)C1CCCC1 (centres undefined)	-5.46 (active)

Compound	B-score
Cc1cc(NS(=O)(=O)c2ccc(NC(=O)c3cccnc3)cc2)nc(C)n1	inactive
O=C(O)Cc1ccc(NCc2ccccc2Cl)cc1	inactive
O=S(=O)(c1ccccc1)N1CCC(c2ccccc2)CC1	inactive
CCc1cc2c(NC3CCCC3)ncnc2s1	inactive
O=C(Nc1ccc2nc3n(c(=O)c2c1)CCCC3)c1ccc(Cl)nc1	inactive
O=C(NCCC1CCCCN1S(=O)(=O)c1cccs1)C(=O)Nc1ccc(F)cc1F (centres undefined)	inactive
CCOC(=O)C1(CCOC)CCN(Cc2cc3ccccc3s2)CC1	inactive
CCN(CC)c1ccc(/C=N/NC(=O)CNC(=O)c2cccnc2)cc1	inactive
COc1ccc(C(=O)NCC(c2ccco2)N2CCc3ccccc32)cc1OC (centres undefined)	inactive
CCN(Cc1ccccc1)S(=O)(=O)c1cc(C(=O)O)ccc1OC	-5.82 (active)
COc1ccc(N2CCN(S(=O)(=O)c3cc4c5c(c3)C(C)C(=O)N5CCC4)CC2)cc1 (centres undefined)	inactive
COc1ccccc1NC(=O)Nc1nc(CC(=O)Nc2ccccc2F)cs1	inactive
CN1C(C(=O)NCc2ccco2)CC2Cn3c(nc4ccccc43)C21 (centres undefined)	inactive
O=C(O)c1ccc(N/N=C/c2cn(-c3ccccc3)nc2-c2cccs2)cc1	-5.81 (active)
NC(=O)c1ccsc1NC(=O)COC(=O)Cc1n[nH]c(=O)c2ccccc12	inactive
O=C(CCCCO)c1ccc(O)c(Cl)c1	inactive
CCCCCC(=O)N1CCN(S(=O)(=O)c2ccc3c(c2)OCCCO3)CC1	inactive
Cc1csc(=O)n1CC(=O)OCC(=O)N(CC(C)C)c1c(N)n(Cc2ccccc2)c(=O)[nH]c1=O	inactive
O=C(O)c1ccccc1C(=O)Nc1ccccc1[N+](=O)[O-]	inactive
O=C1/C(=C/c2ccc(F)cc2)SC(=S)N1NS(=O)(=O)c1ccccc1	-6.62 (active)
Cc1ccc(Cc2nnc(SCC(=O)Nc3ccccc3C)[nH]c2=O)cc1	inactive
Cc1c(NC(=O)C(C)OC(=O)c2c3c(nc4ccccc24)CCC(C)C3)c(=O)n(-c2ccccc2)n1C (centres undefined)	inactive
CN(C(=O)CN1C(=O)/C(=C/c2ccc(Cl)cc2)SC1=S)C1CCS(=O)(=O)C1 (centres undefined)	inactive
Cc1ccnc(NC(=O)c2ccco2)n1	inactive
CCOC(=O)N1CCN(C(=O)C2CCN(c3ncnc4c3sc3cccc(F)c34)CC2)CC1	-5.37 (active)
C=CCn1c(SCc2ccc(C(=O)NCCO)cc2)nc2ccccc2c1=O	-5.96 (active)

Compound	B-score
CS(=O)(=O)N1CCC(C(=O)N2CCN(c3ccccc3)CC2)CC1	inactive
COc1ccc(NC(=O)CN(C)C(=O)Cc2coc3cc(C)c(C)cc23)cc1	inactive
Cc1ccccc1-n1c(C)cc(/C=C2\NC(=O)NC2=O)c1C	-8.08 (active)
Cc1n[nH]c(=O)c2c(NC(=O)CSc3ccccc3F)oc(C)c12	inactive
CCOC(=O)c1cc2occc2n1CC(=O)N1CCN(C(=O)c2ccco2)CC1	inactive
COc1ccccc1C(CNC(=O)c1cccc(NS(=O)(=O)c2ccc(Br)cc2)c1)N(C)C (centres undefined)	inactive
NC1=NC(c2ccc([N+](=O)[O-])cc2)N(c2ccc(F)cc2)C(N)=N1 (centres undefined)	inactive
O=C(Nn1c(SCc2ccc([N+](=O)[O-])cc2)nc2ccccc2c1=O)c1ccc(F)cc1	inactive
CCN1C(=O)[C@H]2[C@@H](c3ccc(C)cc3)N3C(=O)N(c4cccc(Br)c4)C(=O)[C@@]3(CC)[C@H]2C1=O	inactive
CC(C)(C)S(=O)(=O)c1ccccc1-c1noc(-c2ccccc2)c1C(N)=O	inactive
CC(=O)N1CCN(C(=O)c2cc(-c3ccc(C)o3)nc3ccccc23)CC1	inactive
O=C(NCc1ccco1)C(=O)c1cn(CC(=O)N2CCCCCC2)c2ccccc12	inactive
CCOC(=O)c1nnn2c3ccccc3c(=O)n(C)c12	inactive
CC(=O)c1ccc(Oc2cc(C)nc(-n3nc(C)cc3C)n2)cc1	-5.97 (active)
CCC1Nc2ncnc(N3CCN(c4ccccc4)CC3)c2N(Cc2ccc(Cl)cc2)C1=O (centres undefined)	inactive
O=C(OCCOCn1cc(Br)c(=O)[nH]c1=O)c1ccccc1	inactive
CCCCCCc1ccc(O)cc1O	-6.74 (active)
N=c1c2c(-c3ccccc3)c(-c3ccccc3)n(Cc3ccccc3)c2ncn1CCCO	-9.35 (active)
O=C(NCCCc1ccccc1)C(=O)NCC1OCCN1S(=O)(=O)c1ccccc1 (centres undefined)	inactive
CCOC(=O)c1cc(NC(=O)c2cccnc2)ccn1	inactive
N#CC1(NC(=O)COC(=O)CSc2ccc(F)cc2)CCCCC1	inactive
O=C(C1CCN(S(=O)(=O)c2ccc(Br)s2)CC1)N1CCN(c2ccccc2)CC1	-8.2 (active)
CCOc1ccc(CC(=O)Nc2ccc(S(=O)(=O)Nc3cc(C)on3)cc2)cc1OCC	inactive
CC(C)n1c(=O)[nH]c2cc(C(=O)Nc3ccccc3)ccc21	inactive
Cc1cccc(N(Cc2ccccc2)C(=O)c2cc(S(=O)(=O)N3CCOCC3)ccc2F)c1	inactive
O=C(NC1CCCCC1)c1ccc2c(=O)n(CC3CCCO3)c(=O)[nH]c2c1 (centres undefined)	inactive

Compound	B-score
Cc1cccc(C)c1-n1c(C)cc(/C=C2\C(=O)NN(c3ccccc3)C2=O)c1C	inactive
Cc1cccc(C(=O)NCCCN2CCCC2=O)c1	inactive
CCOC(=O)c1cc(C(C)C)sc1NC(=O)COC(=O)c1nccnc1N	inactive
N=c1n(Cc2ccc(Cl)cc2)c2ccccc2n1CC(O)c1ccco1 (centres undefined)	-5.25 (active)
Cc1cccc(-n2ncc(Cl)c(Cl)c2=O)c1	-6.46 (active)
Cc1ccc(NS(=O)(=O)c2ccc(F)cc2)nc1	inactive
COc1ccc(/C=C2\SC(=O)N(CCC(=O)NCCCn3ccnc3)C2=O)cc1	inactive
O=C(Nc1ccccc1-c1nc2ccccc2[nH]c1=O)c1cccs1	inactive
COc1ccccc1NC(=O)C(C)OC(=O)c1ccc(-n2cnnn2)cc1 (centres undefined)	inactive
Cc1occc1C(=O)N/N=C/c1ccc(-c2cccc([N+](=O)[O-])c2)o1	inactive
O=S(=O)(c1cccc(-c2nnc3n2CCCCC3)c1)N1CCOCC1	inactive
CCC(C)NC(=O)c1ccc(N2CCC3(CC2)OCCO3)c([N+](=O)[O-])c1 (centres undefined)	inactive
Cc1c(Cl)cccc1NC(=O)Nc1ccc(C(=O)N2CCCC2)cc1	inactive
O=[N+]([O-])c1ccccc1Nc1ccc(O)cc1	-5.48 (active)
CCCCC(=O)Nc1cc(C)c2c(=O)oc3ccccc3c2n1	inactive
CCCCC(=O)NNC(=S)NC(=O)C(c1ccccc1)c1ccccc1	-10.8 (active)
CN1CCN(S(=O)(=O)c2cccc(C(=O)O)c2)CC1	inactive
O=C(NCc1cccs1)C1CCN(S(=O)(=O)c2ccc(Cl)cc2)CC1	inactive
Cc1nc2ccccc2c(=O)n1-c1ccc(F)c(NC(=O)c2cccs2)c1	inactive
COC(=O)C1=C(C)N(C)C(C)=C(C(=O)OC)C1c1cccc(Br)c1	inactive
C=CCOc1ccc(/C=C/C(=O)OCC(=O)NC(C)c2ccc(F)cc2)cc1 (centres undefined)	inactive
O=C(CC1SC(N2CCCC2)=NC1=O)Nc1ccc(C(=O)NCCc2ccc(F)cc2)cc1 (centres undefined)	inactive
O=C(Cc1c[nH]c2ccccc12)OCCOC(=O)Cc1c[nH]c2ccccc12	inactive
O=C(c1ccncc1)N1CCN(S(=O)(=O)c2cc(C(F)(F)F)cc(C(F)(F)F)c2)CC1	inactive
CS(=O)(=O)N1CCN(c2ccc(C(=O)NC3C4CC5CC(C4)CC3C5)cc2[N+](=O)[O-])CC1 (centres undefined)	inactive
CCOc1ccccc1Nc1ccc(C(=O)O)cc1[N+](=O)[O-]	inactive

— PubChem BioAssay AID488975 (Johns Hopkins Ion Channel Center, 2010)
